Screens from PubChem BioAssay.
LASV entry inh = qHTS for Inhibitors of binding or entry into cells for Lassa Virus | Lassa virus pseudotype entry inhibition, cell reporter | Potency, µM (series often up to 37.9 µM), usual class: inhibitors | hit rate 1.2% among 300,000 | AID 540256, 2011; calls by dose curve; tested in HEK293 cells; also: nearly all actives have a fitted effect of over 50% in size
FMDV inh = High Throughput Screening for Foot and Mouth Disease Virus Antivirals | hit rate 1.2% among 410,000 | FMDV antiviral cell-based qHTS | Potency, µM (doses to about 57.9 µM), most hits filed as inhibitors; calls by dose curve; tested in HEK293T cells; also: read-out not given here; nearly all actives have a fitted effect of over 45% in size
Shiga inhibitor = A qHTS for Small Molecule Inhibitors of Shiga Toxin; hit rate 9.2% among 290,000; Vero cells, Shiga toxin protein synthesis inhibition reporter; inhibition, % at 38.7 µM; in the data active = inhibition mostly above about 28%, no sharp cut-off; inactive = mostly below about 43%
Marburg entry inh = qHTS for inhibitors of binding or entry into cells for Marburg Virus; Marburg virus pseudotyped entry inhibition, cell reporter; Potency, µM (highest dose often 37.8 µM), most hits filed as inhibitors; AID 540276, 2011; hit rate 1.8% among 300,000; calls by dose curve; tested in HEK293 cells
CHX counter = Cycloheximide Counterscreen for Small Molecule Inhibitors of Shiga Toxin; cell reporter, cycloheximide protein synthesis inhibition counterscreen; max response, %; hit rate 12% among 300,000; AID 2314, 2010; in the data active = max response mostly above about 13%, no sharp cut-off; inactive = mostly below about 14%; also: read at 38.3 µM for the half of the compounds with a filed dose
HCV inh = qHTS Assay for Inhibitors of Hepatitis C Virus (HCV). AID 651820, 2012. hit rate 3.4% among 340,000. Huh7.5.1 HCVcc-Cre infection, luciferase reporter, 44 h. Potency, µM (top dose mostly 41.8 µM), hits mostly inhibitors; active = well fitted inhibition curve with a large enough effect; inconclusive = small, poorly fitted or top-dose-only effect, or another doubt; inactive = no such curve, though single readings can be large or run the other way
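Infectious HCVcc-Cre (~0.5 moi) was added to cells just after compound, with cells seeded 4 h earlier at 1,000 per well. Luciferase activity after 44 h culture reported infection; substrate was incubated 15 min at room temperature before reading.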
A number is an active result. An excerpt weighted towards active compounds, which were near 13% of everything screened.

CSCC[C@@H](CO)NC(=O)c1ccc2nc(C3CCCCC3)oc2c1 was read as FMDV inh inactive, Shiga inhibitor inactive, CHX counter inactive and HCV inh inactive.
For Cc1ccn2c(C(=O)N/N=C\c3cccs3)c(C)nc2c1 the results were LASV entry inh inactive, FMDV inh inactive, Shiga inhibitor inactive, Marburg entry inh inactive, CHX counter 16 and HCV inh inconclusive.
Screening O=C(NCCC(=O)N1CCc2ccccc21)c1ccco1 returned LASV entry inh inconclusive, FMDV inh inactive, Shiga inhibitor 76, Marburg entry inh inactive, CHX counter 30 and HCV inh inactive.
For CC(=O)Nc1cc(C(F)(F)F)ccc1Oc1cccc(Br)c1 the results were LASV entry inh inactive, FMDV inh inconclusive, Shiga inhibitor inactive, Marburg entry inh inactive, CHX counter inactive and HCV inh inactive.
For O=[N+]([O-])c1cc(Cl)ccc1Sc1cccc2cccnc12 the results were LASV entry inh inactive, Shiga inhibitor inactive, Marburg entry inh inactive, CHX counter inactive and HCV inh inactive.
Screening Cc1cccc(C)c1NC(=O)CCCSc1nc2ccccc2s1 returned LASV entry inh inconclusive, FMDV inh inactive, Shiga inhibitor inactive, Marburg entry inh inactive, CHX counter inactive and HCV inh inactive.
CCN1CCN(CCCN(Cc2ccco2)C(=S)Nc2ccc(C)c(Cl)c2)CC1 was read as LASV entry inh inconclusive, FMDV inh inactive, Shiga inhibitor inactive, Marburg entry inh inconclusive, CHX counter inactive and HCV inh 8.9µM.
For Cc1cc(CNC(=O)C2CCC(=O)N(Cc3cccc(C(F)(F)F)c3)C2)no1 (stereo not given) the results were LASV entry inh inactive, FMDV inh inactive, Shiga inhibitor inactive, Marburg entry inh inconclusive and CHX counter inactive.
`O=C(CSc1ncnc2nc[nH]c12)Nc1nnc(SCc2ccc(Cl)c(Cl)c2)s1` gave LASV entry inh inactive, FMDV inh inactive, Shiga inhibitor inactive, Marburg entry inh inactive, CHX counter inactive and HCV inh inactive.
For Cc1cc2n(n1)C(c1ccc(N(C)C)cc1)Nc1ccccc1-2 (stereo not given) the results were LASV entry inh inactive, FMDV inh inactive, Shiga inhibitor 48, Marburg entry inh inconclusive, CHX counter 47 and HCV inh inconclusive.
Screening Cc1ccc(Nc2c(N)c(=O)oc3ccccc23)cc1 returned LASV entry inh inconclusive, FMDV inh inactive, Shiga inhibitor 57, Marburg entry inh inconclusive, CHX counter 22 and HCV inh inconclusive.
Screening COc1ccc(S(=O)(=O)NCCSCc2ccc(Cl)cc2)cc1NC(C)=O returned LASV entry inh inactive, FMDV inh inactive, Marburg entry inh inconclusive and HCV inh inactive.
CCC(=O)N=c1sc2cc([N+](=O)[O-])ccc2n1CCOC was read as LASV entry inh inactive, FMDV inh inactive, Shiga inhibitor inactive, Marburg entry inh inactive, CHX counter inactive and HCV inh inactive.
COc1ccc(OCc2cc(C(=O)NCCN3CCCc4ccccc43)no2)c(Cl)c1 was read as LASV entry inh inconclusive, FMDV inh inactive, Shiga inhibitor inactive, Marburg entry inh inactive, CHX counter 16 and HCV inh 11µM.
Screening Cc1ccc(CNc2ccc(N3CCOCC3)cc2)cc1 returned LASV entry inh inactive, FMDV inh inactive, Shiga inhibitor 51.6, Marburg entry inh inconclusive, CHX counter 21.4 and HCV inh inconclusive.
Screening COc1ccc(OCC(=O)Nc2ccc(C(=O)OCc3cc(=O)n4nc(C)sc4n3)cc2)cc1 returned LASV entry inh inactive and FMDV inh 10µM.
Screening Cc1ccc(NC(=O)CSc2nnc(-c3ccco3)c(-c3ccco3)n2)cc1 returned LASV entry inh 2.82µM, FMDV inh inactive, Shiga inhibitor inactive, Marburg entry inh inactive, CHX counter inactive and HCV inh inconclusive.
For O=C(NCC(c1cccnc1)N1CCN(c2ccc(F)cc2)CC1)c1cccc(Cl)c1 (stereo not given) the results were LASV entry inh inactive, FMDV inh 25µM, Shiga inhibitor inactive, Marburg entry inh inconclusive, CHX counter inactive and HCV inh 14µM.
`NC(=O)c1nn2c(C(F)(F)F)cc(-c3ccc(Br)cc3)nc2c1Cl` gave LASV entry inh inactive and FMDV inh inactive.
Screening Cn1c2ccccc2c2cnn(CC(=O)Nc3cccc(F)c3)c(=O)c21 returned LASV entry inh inactive, FMDV inh inactive, Shiga inhibitor inactive, Marburg entry inh inactive, CHX counter inactive and HCV inh inactive.
For COc1ccc(C(=O)Nc2ccccc2)cc1S(=O)(=O)Nc1cc(C)on1 the results were LASV entry inh inactive, FMDV inh inactive, Shiga inhibitor inactive, Marburg entry inh inactive, CHX counter inactive and HCV inh inactive.
Screening Cc1coc2c(C)c3oc(=O)c(CCC(=O)NCCc4ccccc4F)c(C)c3cc12 returned LASV entry inh inactive, FMDV inh inactive and Marburg entry inh inactive.
Screening COc1ccc(Nc2nc3ccccc3n3cnnc23)cc1Cl returned LASV entry inh inactive, FMDV inh inactive, Shiga inhibitor inactive, Marburg entry inh inactive, CHX counter 34.7 and HCV inh inconclusive.
For Cc1ccnc(NC(=O)CCC(=O)N(CC(=O)NCc2ccccc2)Cc2ccccc2)c1 the results were LASV entry inh inconclusive, FMDV inh inactive, Shiga inhibitor inactive, Marburg entry inh inactive, CHX counter inactive and HCV inh inactive.
Cc1ccccc1NC(=S)NCCC(c1ccccc1)c1ccccc1 was read as LASV entry inh inactive, FMDV inh inactive, Shiga inhibitor inactive, Marburg entry inh inconclusive, CHX counter inactive and HCV inh inactive.
Screening O=c1c(-c2ccccc2)nc2cncnc2n1C1CC1 returned FMDV inh inactive.
N#Cc1ccsc1NC(=O)COC(=O)c1ccc(NC(N)=O)cc1 was read as LASV entry inh inconclusive, FMDV inh inactive, Shiga inhibitor 92, Marburg entry inh inconclusive, CHX counter 41 and HCV inh inactive.
For CCc1nc(SCC(=O)c2ccc(Cl)s2)c2oc3ccccc3c2n1 the results were LASV entry inh inactive, FMDV inh inactive, Shiga inhibitor 89, Marburg entry inh inconclusive, CHX counter 46 and HCV inh inconclusive.
CCc1nc(SCC(=O)N2CCN(c3ccccc3)CC2)c2oc3ccccc3c2n1 was read as LASV entry inh inactive, FMDV inh inconclusive, Shiga inhibitor inactive, Marburg entry inh inconclusive, CHX counter inactive and HCV inh 10µM.
Cc1ccc(Nc2nc3ccccc3n3cnnc23)c(Cl)c1 was read as FMDV inh inactive, Shiga inhibitor inactive, CHX counter inactive and HCV inh inactive.
`CCCCCCCCOc1ccc(C(=O)O)cc1` gave FMDV inh inactive and HCV inh 6.31µM.
For COc1cc([C@@H]2C(C(C)=O)=C(O)C(=O)N2c2ccc(Br)cn2)ccc1O the results were Marburg entry inh inactive.
